Measured values published in ChEMBL document CHEMBL1157539, “Thousands of chemical starting points for antimalarial lead identification” (Nature, 2010).

What was measured:
Format in all cases: functional
[1] = tested on: Plasmodium falciparum; assay: GSK_TCMDC: Inhibition of Plasmodium falciparum 3D7 in whole red blood cells, using parasite LDH activity as an index of growth. Test compounds present at 2uM
[2] = tested on: Plasmodium falciparum; assay: GSK_TCMDC: Inhibition of Plasmodium falciparum Dd2 in whole red blood cells, using parasite LDH activity as an index of growth. Test compounds present at 2uM
[3] = tested on: HepG2; assay: GSK_TCMDC: Percent inhibition of human HepG2 cell line. Test compounds present at 10uM.

SMILES	Inhibition [1] [%]	Inhibition [2] [%]	Inhibition [3] [%]
Cc1cccnc1Nc1nc(-c2ccccn2)cs1	96	99	60
CN(C)CCN1CCN(Cc2cccc(-c3csc(-c4nc5ccccc5[nH]4)c3)c2)CC1.O=C(O)C(F)(F)F	100	97	28
O=C(Nc1cccc(Cl)c1Cl)N[C@H]1CCN(CCCCCNC(=O)C2CC2c2ccc(Cl)c(Cl)c2)C1 (stereo partly drawn)	87	0	40
COc1ccc2nccc([C@@H](O)CN3CCC(NCc4[nH]c5ccccc5c4F)CC3)c2c1.O=C(O)C(=O)O	100	61	19
CC(C)(C)c1ccc(CN2CCC(CNC(=O)c3cc(-c4ccccc4F)cs3)C2)cc1.O=C(O)C(F)(F)F (stereo not drawn)	100	98	46
COC1CCC(C(=O)Nc2ccc(-c3cccc(-c4nc5cc(C(F)(F)F)ccc5[nH]4)c3)cc2)CC1 (stereo not drawn)	85	48	69
CCNc1cc(C(=O)N[C@@H](Cc2ccccc2)[C@H](O)CNCC(C)C)cc(N2CCCC2=O)c1	98	97	16
CC1(C)N=C(NC(=O)c2cc([N+](=O)[O-])cc([N+](=O)[O-])c2)N=C(N)N1OCc1cccc2ccccc12	94	20	66
COc1ccc(CN2CCC(N3CCc4cc(NC(=O)c5cc(C)on5)ccc43)C2)cc1Cl (stereo not drawn)	94	91	15
O=C(NC1CCCCC1)N(Cc1ccc(-c2ccc(CNC3CCCC3)cc2)cc1)C1CCN(Cc2ccccc2)CC1.O=C(O)C(F)(F)F	99	86	31
COc1ccc2nccc([C@@H](O)CN3CCC(NC(=O)C(c4cc5ccccc5o4)N4CCN(Cc5ccccc5)CC4)CC3)c2c1 (stereo partly drawn)	91	75	30
Cc1[nH]c(C)c(-c2ccc(OCc3ccc(OC(F)(F)F)cc3)nc2)c(=O)c1Br	98	97	10
N#Cc1cc(C(=O)c2cc(Br)ccc2O)cn(C2CCCCC2)c1=O	89	9	3
CC(=O)Nc1nc(C(=O)Nc2ccc(-c3cccc(-c4nc5ccccc5[nH]4)c3)cc2)cs1	99	83	68
Oc1ccc(-c2ccccc2)cc1CN1CCCCC1	93	70	3
COc1ccc(C2(CNCC(O)c3cccc([N+](=O)[O-])c3)CCCCC2)cc1OC.Cl (stereo not drawn)	95	85	0

SMILES	Inhibition [1] [%]	Inhibition [2] [%]	Inhibition [3] [%]
O=C(CCCCCNC(=O)c1ccc(O)c(-c2cccc(C(F)(F)F)c2)c1)NCCN1CCCCC1	99	0	0
CCCCCc1cc(OCCN(C)C)cc2c1C(=O)CC(C)(C)O2.Cl	98	0	5
CCCc1c(Cl)cc(CNCCCNc2nc3ccncc3[nH]2)cc1Cl	98	0	23
CN1CCN(c2ccc(Nc3nccc(-c4c(-c5cccc(NC(=O)c6c(F)cccc6F)c5)nn5ccccc45)n3)cc2)CC1	98	98	86
O=C(O)C(F)(F)F.O=C1CCCN1CCCNCc1ccc(-c2cccc(-c3nc4cc(F)ccc4[nH]3)c2)cc1	100	8	12
CCOC(=O)NCCSC(C)(C)[C@H](NC(=O)[C@H](Cc1cc2ccccc2s1)[C@H](CC)N(O)C=O)C(=O)Nc1nccs1	98	98	11
OC(CNc1ccnc(Nc2ccc(Cl)cc2)n1)c1cccc(C(F)(F)F)c1 (stereo not drawn)	100	84	9
OC(CNC1CCCCC1)Cn1c2ccc(I)cc2c2cc(I)ccc21 (stereo not drawn)	100	93	10
O=C(Nc1ccc(Cl)cc1)c1ccc(CN2CCCN(Cc3ccsc3)CC2)cc1.O=C(O)C(F)(F)F	88	1	48
Oc1ccc(CCNc2nc(NCc3ccccc3-c3ccc(C(F)(F)F)cc3)nc(N3CCNCC3)n2)cc1	97	53	17
CC(C)COc1ccc(Cl)cc1Cc1ccc(-c2nc3ccc(F)c(F)c3[nH]2)o1	94	85	26
O=c1c(NCCCN(Cc2ccc(F)cc2)c2ccccn2)c(NCc2cccnc2)c1=O	100	92	0
CC(=O)Nc1nc(N)c2c(ccc3c2ccn3CC(C)C)n1	94	78	66
Cl.Ic1cc(Nc2ncnc3ccsc23)ccc1OCc1ccccc1	100	81	22
Cc1cccc2nc(-c3cccc(-c4cccc(CNCc5ccc(S(C)(=O)=O)cc5)c4)c3)[nH]c12.O=C(O)C(F)(F)F	100	66	13
